In PubChem BioAssay (NCI) one finds growth data, which are given here for 14 compounds.

The panel holds about 83,000 compounds, 20% with a hit somewhere; the sample as a whole holds those more often.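 Plates (96-well) were seeded with cells, treated with compound at one concentration, and incubated for 48 hours before percent growth was determined.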 Unmarked numbers belong to inactive results. Active and inactive are the calls of the source. Rule for the calls: active = growth percent below 10; inactive = the rest.

Among the test systems are T-47D breast; BT-549 breast; MDA-MB-435 melanoma; SW-620 colon; MCF7 breast; HCT-116 colon; HCC-2998 colon; KM12 colon.
Assay in all cases: NCI-60 one-dose screen, 48 h (100 = growth as untreated, 0 = no growth, -100 = all killed)
Conditions in all cases: 10 µM

For `CC(=O)O[C@@]12CO[C@@H]1C[C@H](O)[C@@]1(C)C(=O)[C@H](O)C3=C(C)[C@@H](OC(=O)[C@H](O)[C@@H](NC(=O)OC(C)(C)C)c4ccccc4)C[C@@](O)([C@@H](OC(=O)c4ccccc4)C12)C3(C)C` (some centres not stated), the growth in the assay on T-47D breast was 65.2%; with BT-549 breast, 42.8%; with MDA-MB-435 melanoma it was -11.7% (active); with SW-620 colon, 48.1%; with MCF7 breast, 16.1%; with HCT-116 colon it was 34.6%. Moreover, the growth in the assay on HCC-2998 colon was -18.8% (active); in the assay on KM12 colon it was 29.6%.
Turning to `CC[C@@H]1NC(=O)[C@H]([C@H](O)[C@H](C)C/C=C/c2ccc(CN3C(=O)CCCC3=O)cc2)N(C)C(=O)[C@H](C(C)C)N(C)C(=O)[C@H](CC(C)C)N(C)C(=O)[C@H](CC(C)C)N(C)C(=O)[C@@H](C)NC(=O)[C@H](C)NC(=O)[C@H](CC(C)C)N(C)C(=O)[C@H](C(C)C)NC(=O)[C@H](CC(C)C)N(C)C(=O)CN(C)C1=O`, the growth in the assay on T-47D breast was 25.3%; in the assay with BT-549 breast, 8.44% (active); with MDA-MB-435 melanoma, 10.8%; in the assay with SW-620 colon it was 56%; in the assay with MCF7 breast, 25.3%; with HCT-116 colon, 16%. The growth with HCC-2998 colon was 69.6%; in the assay on KM12 colon it was 45.9%.
For the compound `NC(=O)c1cccc(-n2ccc3cc(NC(=O)Nc4ccc(Cl)c(C(F)(F)F)c4)ccc32)n1`, the growth in the assay on T-47D breast is 68.5%; in the assay with BT-549 breast, 69.8%; in the assay with MDA-MB-435 melanoma it was 74.9%; in the assay with SW-620 colon, 111%; in the assay on MCF7 breast it was 43.8%; in the assay with HCT-116 colon, 67%. Also, the values for the growth in the assay with HCC-2998 colon and with KM12 colon were 96.3% and 64.4%, respectively.
For `COc1cc(-c2csc(NC(=O)Nc3cc(C(F)(F)F)cc(C(F)(F)F)c3)n2)cc(OC)c1OC`, the growth in the assay on T-47D breast is -8.28% (active); in the assay with BT-549 breast it was 0.972% (active); in the assay with MDA-MB-435 melanoma it was 13%; with SW-620 colon it was 26.5%; in the assay with MCF7 breast, 2.97% (active); in the assay on HCT-116 colon, 0.288% (active). In addition, the growth is 22.4% in the assay with HCC-2998 colon and 18.7% with KM12 colon.
Consider `CCOC(=O)c1cc(C(=O)c2cc(OC)cc(OC)c2)n2nc(C)ccc12`, for which the growth in the assay with T-47D breast is 43.9%; in the assay with BT-549 breast it was 48.7%; in the assay with MDA-MB-435 melanoma, -16.2% (active); with SW-620 colon it was 17.8%; with MCF7 breast, 20.8%; in the assay with HCT-116 colon it was 25.2%. The growth was 54.1% with HCC-2998 colon and 29.4% in the assay with KM12 colon.
On to `COc1cc(-c2nn(-c3cccc(NC(=O)NCCNS(=O)(=O)c4ccc(Cl)cc4)c3)cc2-c2ccncc2)ccc1Cl`, for which the growth in the assay with T-47D breast was 23.8%; in the assay on BT-549 breast, -11.6% (active); in the assay on MDA-MB-435 melanoma, 2.25% (active); in the assay on SW-620 colon it was 18.9%; with MCF7 breast, 4.85% (active); in the assay on HCT-116 colon it was 0.871% (active). Further, the growth is -9.49% (active) with HCC-2998 colon and 7.63% (active) with KM12 colon.
For `CCOC(=O)CN(c1sc(C)c(C)c1C(=O)OCC)S(=O)(=O)c1ccc(C)cc1`, the growth in the assay on T-47D breast is 88.5%; with BT-549 breast, 102%; in the assay with MDA-MB-435 melanoma, 102%; in the assay with SW-620 colon, 100%; in the assay on MCF7 breast it was 100%; with HCT-116 colon it was 95.5%. Further, the values for the growth with HCC-2998 colon and with KM12 colon were 100% and 96%, respectively.
With `Cc1ccc(-c2c3c(N)nc(-c4cccnc4)nc3nc3c2c(C)nn3-c2ccccc2)cc1`, the growth is 81.8% in the assay with T-47D breast; 100% in the assay with BT-549 breast; 82.7% in the assay with MDA-MB-435 melanoma; 102% in the assay with SW-620 colon; 87.7% in the assay on MCF7 breast; 81.1% in the assay with HCT-116 colon. Also, the figures for the growth in the assay with HCC-2998 colon and with KM12 colon were 103% and 97.1%, respectively.
Take `COc1ccc(C(=O)N2C=Cc3ccccc3C2C#N)cc1` (configuration not stated): the growth in the assay with T-47D breast was 90.8%; with BT-549 breast, 103%; with MDA-MB-435 melanoma, 72.3%; in the assay with SW-620 colon it was 99%; in the assay on MCF7 breast it was 96.4%; with HCT-116 colon it was 115%. For the same compound, the figures for the growth in the assay on HCC-2998 colon and in the assay with KM12 colon were 103% and 89.6%, respectively.
Consider `COc1cccc(-c2nc3sccn3c2-c2cccc(S(C)(=O)=O)c2)c1`, for which the growth with T-47D breast is 98.7%; with BT-549 breast it was 103%; in the assay on MDA-MB-435 melanoma it was 110%; in the assay on SW-620 colon it was 104%; with MCF7 breast, 79.6%; in the assay on HCT-116 colon it was 104%. Besides, the growth is 94% with HCC-2998 colon and 109% in the assay with KM12 colon.
Consider `COc1ccc(-c2cc(-c3cc(OC)ccc3OC)nc(N)c2C#N)cc1`, for which the growth in the assay with T-47D breast is 54.4%; in the assay with BT-549 breast it was 24.7%; in the assay on MDA-MB-435 melanoma, 46.8%; with SW-620 colon it was 65.5%; in the assay with MCF7 breast, 38.9%; with HCT-116 colon it was 35.1%. Moreover, the growth in the assay on HCC-2998 colon is 76.6%; in the assay on KM12 colon, 71.7%.
Consider `CN1CCN(CC(=O)Nc2cccc(-n3cc(-c4ccncc4)c(-c4ccc(Cl)c(O)c4)n3)c2)CC1`, for which the growth with T-47D breast was 61.3%; in the assay with BT-549 breast, 36.6%; in the assay with MDA-MB-435 melanoma, -47.5% (active); in the assay with SW-620 colon, 20.8%; with MCF7 breast it was 15.2%; in the assay with HCT-116 colon it was 17.3%. The growth in the assay on HCC-2998 colon is 85.6%; in the assay with KM12 colon, 26.1%.
For the compound `COc1cc2cc(Oc3ccc(NC(=O)c4cccc(C(F)(F)F)c4)cc3)c(C)nc2cc1OC`, the growth is 91.6% with T-47D breast; 16.3% in the assay on BT-549 breast; 24.5% in the assay on MDA-MB-435 melanoma; 54.8% in the assay with SW-620 colon; 31% in the assay on MCF7 breast; 18.1% in the assay on HCT-116 colon. For the same compound, the growth was 62.3% in the assay on HCC-2998 colon and 25.8% in the assay with KM12 colon.
As for `Cc1c2cnccc2c(C)c2c1oc1ccccc12`, the growth in the assay with T-47D breast was 77.5%; in the assay on BT-549 breast, 80.9%; in the assay on MDA-MB-435 melanoma it was 91.6%; in the assay on SW-620 colon, 64.1%; in the assay with MCF7 breast it was 43.7%; with HCT-116 colon it was 45%. Further, the growth in the assay on HCC-2998 colon is 84.9%; with KM12 colon, 81.7%.
